Bioassay records as filed in PubChem BioAssay.
Hits are enriched below; roughly 12% of the tested compounds scored in any of these assays.
G9a block = blocks human histone lysine methyltransferase G9a; G9a H3K9 monomethylation, AlphaScreen, 2 h; Potency, µM (top dose mostly 102 µM), for inactives: at the highest dose activity, negative = inhibition, usual class: inhibitors; hit rate 8.8% among 350,000; AID 504332; further: potency means the concentration at half of the fitted maximal effect; on the % scale 0 is the no-effect control and ±100 the full control effect; nearly all actives have a fitted effect of over 75% in size
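Methyltransferase reactions run at room temperature for 2 h (20 nM enzyme, 500 nM biotin-H3K9 peptide, 20 uM SAM) after a 15 min compound preincubation; product detected by AlphaScreen beads and anti-H3K9me1 antibody.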
HP1b chromo inh = blocks HP1-beta chromodomain binding to methylated histone tails. AlphaScreen HP1-beta / biotin-H3K9me3 peptide binding. Potency, µM (top dose mostly 114 µM), for inactives: top-dose activity change, negative = inhibition, usual class: inhibitors. hit rate 0.56% among 390,000. AID 540317; further: potency means the concentration at half of the fitted maximal effect; nearly all actives have a fitted effect of over 70% in size
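AlphaScreen: HP1-beta (50 nM) preformed 30 min with biotin-H3(1-18)K9me3 peptide (50 nM) in PBS pH 7.4, 0.01% Tween-20. Compound added for 30 min at RT, then streptavidin donor/nickel chelate acceptor beads (10 ug/mL) for 30 min.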
PLK1 PBD inh = PLK1 (human) polo-box domain binding inhibition; P53350; Plk1 PBD binding of FITC phosphopeptide, fluorescence polarization; Potency, µM, inactives show max response, negative = inhibition, actives largely listed as inhibitors; hit rate 2.8% among 360,000; further: potency means the concentration at half of the fitted maximal effect; series mostly up to about 57 µM; on the % scale 0 is the no-effect control and ±100 the full control effect; nearly all actives have a fitted effect of over 65% in size
JMJD2A Tudor inh = inhibitors of human JMJD2A Tudor domain | O75164 | AlphaScreen JMJD2A-Tudor / H3K4me3 peptide binding | Potency, µM (highest dose often 114 µM), for the others: at the highest dose activity change, negative = inhibition, most hits filed as inhibitors | hit rate 4.4% among 390,000 | AID 504339; further: potency means the concentration at half of the fitted maximal effect; on the % scale 0 is the no-effect control and ±100 the full control effect; nearly all actives have a fitted effect of over 50% in size
Target sequence (O75164 whole entry, looked up, the tested form may be a part): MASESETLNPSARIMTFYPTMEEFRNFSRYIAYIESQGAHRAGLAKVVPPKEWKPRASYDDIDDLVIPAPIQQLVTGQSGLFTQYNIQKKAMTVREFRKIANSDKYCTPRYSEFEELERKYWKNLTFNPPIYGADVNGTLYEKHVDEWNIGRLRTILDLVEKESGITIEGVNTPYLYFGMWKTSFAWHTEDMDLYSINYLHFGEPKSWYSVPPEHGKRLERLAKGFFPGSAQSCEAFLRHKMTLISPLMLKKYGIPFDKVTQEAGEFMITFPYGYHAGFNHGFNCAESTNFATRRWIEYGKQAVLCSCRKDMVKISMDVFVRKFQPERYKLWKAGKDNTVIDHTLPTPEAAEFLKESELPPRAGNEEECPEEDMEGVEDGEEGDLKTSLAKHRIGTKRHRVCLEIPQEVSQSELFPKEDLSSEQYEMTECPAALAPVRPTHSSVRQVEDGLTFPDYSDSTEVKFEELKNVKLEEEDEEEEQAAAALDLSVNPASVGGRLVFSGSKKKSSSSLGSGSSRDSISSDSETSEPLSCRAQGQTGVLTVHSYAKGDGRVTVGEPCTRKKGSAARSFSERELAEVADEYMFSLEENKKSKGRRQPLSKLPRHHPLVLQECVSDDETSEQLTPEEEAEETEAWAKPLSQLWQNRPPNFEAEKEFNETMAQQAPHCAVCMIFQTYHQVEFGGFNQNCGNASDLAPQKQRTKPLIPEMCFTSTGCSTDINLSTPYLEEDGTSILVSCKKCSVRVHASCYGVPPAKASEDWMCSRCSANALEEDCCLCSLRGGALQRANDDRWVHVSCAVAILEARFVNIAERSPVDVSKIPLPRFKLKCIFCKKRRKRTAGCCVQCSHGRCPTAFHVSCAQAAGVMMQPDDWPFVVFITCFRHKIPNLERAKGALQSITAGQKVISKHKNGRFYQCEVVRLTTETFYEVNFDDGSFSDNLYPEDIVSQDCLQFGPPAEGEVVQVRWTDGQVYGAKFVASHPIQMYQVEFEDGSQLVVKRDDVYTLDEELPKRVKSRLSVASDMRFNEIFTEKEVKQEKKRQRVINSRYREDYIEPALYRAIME
BAZ2B block = blocks human BAZ2B; Q9UIF8; Potency, µM (highest dose often 114 µM), for the others: at the top dose activity change, negative = inhibition, most hits filed as inhibitors; hit rate 4.4% among 360,000; AlphaScreen BAZ2B-H3K14Ac peptide displacement; further: potency means the concentration at half of the fitted maximal effect; on the % scale 0 is the no-effect control and ±100 the full control effect; nearly all actives have a fitted effect of over 60% in size
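Protein-peptide AlphaScreen: BAZ2B 50 nM, b-H3K14Ac 50 nM, 1x PBS pH 7.4 + 0.01% Tween-20. Preincubation 30 min RT; cpd 30 min RT (top 110 uM); beads 20 min RT, light-protected.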
PI5P4K alpha inh = PI5P4K alpha (human) kinase inhibition; AID 652105; hit rate 1.2% among 330,000; max response, %; P48426; PI5P4Kalpha enzyme, ADP-Glo luminescence, 60 min; hits give low values; active means max response of -50% or lower; inconclusive means between -30% and -50%; inactive means -30% or higher; further: value at the top dose of about 77 µM; on the % scale 0 is the no-effect control and ±100 the full control effect
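PI5P4Kalpha ADP-Glo assay; 5 microM ATP final; 60 min RT reaction; HEPES pH 7.4/EGTA/CHAPS, 5% DMSO; controls lacking substrate or enzyme; luminescent end-point.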
Numbers without * were called inactive; ? = inconclusive; nt = no result given; ! = not active in a repeat; [ ] = another dose, or the depositor's remark. Unless noted, the call rests on the fitted dose curve; in most records, active means well fitted curve in the direction sought with a large enough effect; inconclusive means small, poorly fitted or top-dose-only effect, or another doubt; inactive means no such curve, though single readings can be large; an effect the other way counts as inactive or inconclusive.

SMILES | G9a block | HP1b chromo inh | PLK1 PBD inh | JMJD2A Tudor inh | BAZ2B block | PI5P4K alpha inh
CCOC(=O)CNC(=O)c1sc2nc(C)cc(C)c2c1N | 50.1µM* | 49.8% | -3.0% | 16.8% | -0.7% | -8.7
CCOc1ccc(-c2ccc(SCC(=O)Nc3nnc(CC)s3)nn2)cc1 | 28.2µM* | 9.5% | -14.0% | -17.9% | -2.1% | -5.3
Cc1ccn2c(Nc3ccc4c(c3)OCO4)c(-c3ccco3)nc2c1 | 4.47µM* | ? | nt | ? | -36.7% | nt
COC(=O)c1ccc(Cn2c(C)cc(C)[n+]2C)o1 | ? | 20.7% | -10.8% | 39.8µM* | ? | -11.3
O=C(CN1CCCCCC1)Nc1ccc(Br)cc1 | -7.7%[12.7 µM] | 24.0% | 3.3% | -1.3% | 7.9% | nt
O=C(COc1ccccc1)NC1=NCCS1 | -38.9%[59 µM] | 17.6% | 1.7% | -16.4% | -14.0% | 2.9
O=C1C=C(N2CCOCC2)C2(CCCCC2)O1 | 44.7µM* | 16.5% | 3.7% | 0.0% | ? | -4.3
CC(C)(C)c1nnc(N/N=C/c2cc(Br)ccc2O)n(N)c1=O | 4.9%[59 µM] | 6.5% | -5.1% | 22.4µM* | 17.8µM* | ?
Cc1cccc(C(=O)NCc2nnc(SCC(=O)NC3=NCCS3)n2C)c1 | -44.7% | 15.9% | -1.5% | 39.8µM* | 4.9% | 4.4
COC(=O)c1ccc(/C=N/N2CCN(Cc3ccccc3Cl)CC2)cc1 | 0.6% | -17.7% | 3.4% | 8.91µM* | -27.3% | 1.7
CC(OC(=O)CN1C(=O)c2ccccc2C1=O)C(=O)N(C)c1ccccc1 (configuration not stated) | -8.9% | 15.1% | 2.2% | 6.8% | 0.1% | -2.3
CCCN(c1ccc(OCC)cc1)S(=O)(=O)c1ccc2c(c1)NC(=O)CO2 | -2.8% | 29.2% | 0.9% | -25.7% | -32.4% | 8.2
COC(=O)/C=C1/N/C(=N\c2nc(C)cc(C)n2)N(c2cccc(C)c2)C1=O | -27.5% | 24.1% | -5.9% | 22.4µM* | -21.3% | -20.3
CCN(CC)c1ccc(/C=N/NS(=O)(=O)c2ccc(C)c([N+](=O)[O-])c2)cc1 | 39.8µM* | ? | -19.6% | 35.5µM* | ? | 3.0
COC(=O)C(C)(N)Cc1ccc(O)cc1 (configuration not stated) | 25.1µM*! | 21.2% | -16.8% | -19.4% | 9.6% | 1.2
CCC(C)NC(=O)C1=CCN(S(=O)(=O)c2ccc(C)cc2)CC1 (configuration not stated) | 50.1µM* | 5.6% | -28.2% | -11.6% | -0.1% | 0.1
Cc1nnc(SCc2nc(-c3ccc(Cl)cc3)no2)n1-c1ccc(F)cc1 | -33.6%[59 µM] | 22.0% | nt | -6.6% | -8.4% | nt
O=C(C(=O)N1CCN(c2ccccc2)CC1)c1c[nH]c2ccccc12 | 16.6%[59 µM] | 2.8% | -4.6% | -28.5% | ? | 0.8
COc1ccc(CCNc2nc(-c3sc(N)nc3C)cs2)cc1OC | ? | ? | -15.5% | 56.2µM* | 50.1µM* | -13.6
COc1cccc(/C=N/NC(=O)c2cc(-c3ccccn3)nc3ccccc23)c1O | 42.7%[12.7 µM] | -6.1%[57 µM] | ? | 56.2µM* | -29.9% | 2.6
CC(=O)c1cccc(OCC(=O)N(C)CC(=O)NCc2ccco2)c1 | nt | ? | ? | 22.4µM* | nt | -19.5
S=c1nccc(-c2ccc3c(c2)CCO3)[nH]1 | 39.8µM* | 16.3% | ? | -20.0% | -12.2% | -17.9
CC(C)CCNC(=O)c1ccc2c(c1)NC(=O)C(CS(=O)(=O)Cc1ccc(F)cc1)N2 (configuration not stated) | ? | 9.3% | nt | -16.5% | 9.9%[57.1 µM] | nt
O=C(NCCc1ccc(F)cc1)N1CCOCC1 | 4.6%[59 µM] | -10.4% | 21.2µM* | -32.8%[57.1 µM] | 5.0% | -3.8
O=S(=O)(c1ccccc1Br)N(Cc1ccccc1)Cc1ccco1 | nt | 50.8% | nt | 24.8% | nt | nt
SMILES | G9a block | HP1b chromo inh | PLK1 PBD inh | JMJD2A Tudor inh | BAZ2B block | PI5P4K alpha inh
OCC1OC(n2cnc3c(=S)nc[nH]c32)C(O)C1O (configuration not stated) | 15.8µM* | ? | nt | 20µM* | nt | nt
Cc1nn(CCCC(=O)Nc2cccc(F)c2)c(=O)c2c1sc1ccccc12 | ? | 7.3% | nt | -32.1% | -18.2% | nt
COc1ccc(OC)c(NC(=O)C2CCN(S(=O)(=O)c3ccc4c(c3)OCCO4)CC2)c1 | 50.1µM* | 11.3% | -2.0% | -22.1% | 0.0% | 4.9
COc1cccc(OCCCCCN2CCOCC2)c1 | -100.3% | 10.3% | -6.4% | -14.1% | -2.8% | nt
COc1cccc(/C=C2/CCC(CN(C)C)C2=O)c1 (configuration not stated) | nt | ? | 3.36µM* | 79.4µM* | nt | -15.2
CCOC(=O)CCc1c(C)c(C#N)c2nc3ccccc3n2c1-n1cnc2ccccc21 | 23.9% | 11.0% | -6.9% | -15.4% | 6.7% | nt
CCCCCCCCNCCS(=O)(=O)NCc1ccccc1 | nt | 72.0% | -4.2% | 2.9% | nt | 19.0
CCN(CCCNC(=O)Cn1ncc2c3ccccc3n(C)c2c1=O)c1cccc(C)c1 | 9.3%[59 µM] | 28.5% | nt | -10.4% | -4.2% | nt
COc1ccc2nc(C)cc(NCc3ccc(F)cc3)c2c1 | ? | 20.1%[57 µM] | 65.4% | -11.1% | -2.8% | -7.5
COCc1cc(C)nc(OCC(=O)N/N=C/c2ccc(O)cc2O)c1C#N | 27.7% | 44.1% | -4.6% | -34.3% | 39.8µM* | -8.2
Cc1ccc(/C=C/c2onc(C)c2S(=O)(=O)N2CCC(C(=O)NCc3ccc(Cl)cc3)CC2)cc1 | 11.6%[59 µM] | 23.6%[57 µM] | nt | -1.6% | 2.2% | nt
CC(C(=O)Nc1ccc(OCc2ccccc2)cc1)N1CCCC1 (configuration not stated) | ? | 23.1% | -14.8% | -22.8% | 1.6% | 1.8
COc1ccc(NC(=O)COc2ccc(-c3nn(C)c(=O)c4ccccc34)cc2)cc1 | 2.7% | -6.3% | 23.8µM* | 44.7µM*! | -8.7% | -10.3
Cc1ccc(S(=O)(=O)N/N=C/c2ccccc2O)cc1[N+](=O)[O-] | ? | 4.6% | ? | -10.9% | -38.5% | 4.1
COc1ccc(CNC(=O)Cn2nc(C)c3nn(-c4ccc(Cl)cc4)c(C)c3c2=O)cc1 | 17.4%[59 µM] | 15.6%[57 µM] | nt | -13.3% | 8.2% | nt
COc1ccc(NC(=O)c2ccc(CN3CCc4ccccc4C3)cc2)cc1OC | 70.8µM* | 9.8% | 5.7% | -1.3% | -23.2% | -2.9
CC(C)N(CCCNC(=O)C1CCN(C(=O)c2cc3sccc3n2C)CC1)Cc1ccccc1 | nt | 47.6% | -3.3% | -16.4% | -12.7% | 9.3
O=C(Nc1nc2c(F)cccc2s1)c1ccc2c(c1)OCCO2 | -28.6%[59 µM] | -2.4% | nt | -19.6% | -1.4% | nt
O=C(COc1c(Br)cc(Br)c2cccnc12)N1CCCCC1 | 8.1% | 37.4% | -7.6% | -10.6% | ? | -2.9
CC(C)NCC(O)COc1cccc2ccccc12 (configuration not stated) | 3.16µM*! | 40.8% | -19.9% | -13.1% | 0.0% | -3.5
